Structures can show the parent of a compound that is named as a salt. A number with no mark means an inactive call.
tested on: HeLa; assay: MALAT1 nuclear FISH intensity, robust Z-score vs DMSO; higher = more nuclear MALAT1 lncRNA, active = -3 or less; settings: 10 µM; 6 h
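Note: High-content confocal imaging of branched-DNA amplified FISH in 384-well plates, Hoechst-defined nuclei, score is well value minus plate DMSO median over DMSO robust SD, four wells per compound.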

| Compound | MALAT1 nuclear FISH intensity |
| --- | --- |
| CCC(=O)O[C@]1(C(=O)CCl)[C@@H](C)C[C@H]2[C@@H]3CCC4=CC(=O)C=C[C@]4(C)[C@@]3(F)[C@@H](O)C[C@@]21C [Clobetasol Propionate] | 0.628 |
| O=C(O)c1ccccc1Nc1ccccc1 [N-Phenylanthranilic acid] | 1.66 |
| C=C(c1ccc(C(=O)O)cc1)c1cc2c(cc1C)C(C)(C)CCC2(C)C [Bexarotene] | -1.19 |
| O=C1NC(=O)/C(=C\c2ccc3nccnc3c2)S1 | -1.19 |
| CC(=O)O[C@H]1C(=O)[C@@]2(C)[C@H]([C@H](OC(=O)c3ccccc3)[C@]3(O)C[C@H](OC(=O)[C@H](O)[C@@H](NC(=O)c4ccccc4)c4ccccc4)C(C)=C1C3(C)C)[C@]1(OC(C)=O)CO[C@@H]1C[C@@H]2O [Paclitaxel] | -0.75 |
| CC1=C(C(=O)O)N2C(=O)[C@@H](NC(=O)[C@H](N)c3ccc(O)cc3)[C@H]2SC1 [Cefadroxil] | 1.28 |
| CCCCCCCCCCCCCCCC(O)C(N)CO (racemic) [DL-Dihydrosphingosine] | 1.32 |
| CC=CC1=C(C(=O)O)N2C(=O)[C@@H](NC(=O)[C@H](N)c3ccc(O)cc3)[C@H]2SC1 [Cefprozil] | -1.07 |
| CN(C)CCOC(c1ccccc1)c1ccccc1.Cn1c(=O)c2[nH]c(Cl)nc2n(C)c1=O [Dimenhydrinate] | -1.21 |
| NC(=O)c1cnccn1 [Pyrazinamide] | -1.58 |
| CC[C@@H]1/C=C(\C)C[C@H](C)C[C@H](OC)[C@H]2O[C@@](O)(C(=O)C(=O)N3CCCC[C@H]3C(=O)O[C@H](/C(C)=C/[C@@H]3CC[C@@H](O)[C@H](OC)C3)[C@H](C)[C@@H](O)CC1=O)[C@H](C)C[C@@H]2OC [Ascomycin (FK-520)] | 0.116 |
| CN(C)CCCN1c2ccccc2CCc2ccc(Cl)cc21 | -0.47 |
| Cc1cccc(C)c1OCC(C)N (stereo not given) | -0.315 |
| OC(CNCC(O)C1CCc2cc(F)ccc2O1)C1CCc2cc(F)ccc2O1 (stereo not given) | 1.08 |
| O=c1[nH]c(=O)n([C@@H]2O[C@H](CO)[C@@H](O)[C@@H]2F)cc1I [Fialuridine] | 0.751 |
| Cc1cccc(C)c1OCC(=O)N[C@@H](Cc1ccccc1)[C@@H](O)C[C@H](Cc1ccccc1)NC(=O)[C@H](C(C)C)N1CCCNC1=O [Lopinavir] | 1.35 |
| Cc1nnc(-c2ccc(N3CCC(Oc4cc(F)ccc4Cl)CC3)nn2)o1 | -0.863 |
| Nc1nc(NC2CC2)c2ncn([C@H]3C=C[C@@H](CO)C3)c2n1 [Abacavir Sulfate] | 0.552 |
| CC(=O)N[C@@H](CSC/C=C(\C)CCC=C(C)C)C(=O)O [N-Acetyl-S-geranyl-L-cysteine] | 0.4 |
| CO/N=C(\C(=O)N[C@@H]1C(=O)N2C(C(=O)O)=C(C[N+]3(C)CCCC3)CS[C@H]12)c1csc(N)n1 | 0.948 |

| Compound | MALAT1 nuclear FISH intensity |
| --- | --- |
| CC(=O)c1ccc(S(=O)(=O)NC(=O)NC2CCCCC2)cc1 [Acetohexamide] | -0.957 |
| COc1ccc(-c2ccc3cc(C(=O)O)ccc3c2)cc1C12CC3CC(CC(C3)C1)C2 [Adapalene] | -0.946 |
| Cn1cnc(N)c2ncnc1-2 [3-Methyladenine] | -0.414 |
| CC(=O)OCC(=O)[C@@]1(O)CC[C@H]2[C@@H]3CCC4=CC(=O)CC[C@]4(C)[C@H]3[C@@H](O)C[C@@]21C [Hydrocortisone Acetate] | 0.655 |
| COC(=O)N[C@H](C(=O)N[C@@H](Cc1ccccc1)[C@@H](O)CN(Cc1ccc(-c2ccccn2)cc1)NC(=O)[C@@H](NC(=O)OC)C(C)(C)C)C(C)(C)C [Atazanavir] | -1.58 |
| Clc1ccc(CO/N=C(\Cn2ccnc2)c2ccc(Cl)cc2Cl)c(Cl)c1 [Oxiconazole Nitrate] | 0.773 |
| CC(=O)Oc1ccccc1C(=O)Nc1ncc([N+](=O)[O-])s1 [Nitazoxanide] | 0.013 |
| N#Cc1ccc(C(c2ccc(C#N)cc2)n2cncn2)cc1 [Letrozole] | -0.538 |
| O=C(O)C1(C(=O)O)CCC1.[NH2-].[NH2-].[Pt+2] [Carboplatin] | 0.499 |
| O=C(O)CCCC[C@@H]1SC[C@@H]2NC(=O)N[C@@H]21 [Biotin] | -0.445 |
| CN(N=O)C(=O)N[C@@H](C=O)[C@@H](O)[C@H](O)[C@H](O)CO [Streptozocin] | -0.691 |
| CC(C)[C@H](N)C(=O)OCC(CO)OCn1cnc2c(=O)nc(N)[nH]c21 (stereo not given in full) | -0.522 |
| CCCC(CCC)C(=O)O [Sodium Valproate] | -0.236 |
| CN(C)C[C@H](O)Cn1c2ccc(Br)cc2c2cc(Br)ccc21 (racemic) [Wiskostatin] | 0.573 |
| O=C(O)c1cc(=O)c2c(OCC(O)COc3cccc4oc(C(=O)O)cc(=O)c34)cccc2o1 | 1.34 |
| CC1(C)O[C@@H]2[C@@H](CO[C@@]3(COS(N)(=O)=O)OC(C)(C)O[C@@H]23)O1 [Topiramate] | 0.117 |
| CO[C@H]1O[C@@H]2O[C@@]3(C)CC[C@H]4[C@H](C)CC[C@@H]([C@H]1C)[C@@]24OO3 [Artemether] | -0.163 |
| CC1(C)S[C@@H]2[C@H](NC(=O)[C@H](N)c3ccccc3)C(=O)N2[C@H]1C(=O)O [Ampicillin Trihydrate] | -0.144 |
| CC(=O)Oc1ccccc1C(=O)O [Acetylsalicylic acid] | -1.02 |
| CN[C@H]1CC[C@@H](c2ccc(Cl)c(Cl)c2)c2ccccc21 | -0.692 |

From the supplement of paper PMC9844399
